Screening results as filed in PubChem BioAssay.
CYP2C9 activ – increases human cytochrome P450 2C9 activity. activation factor at 5 µM. recombinant CYP2C9, luciferin-H conversion, luminescence; hits give high values; factor 1 = untreated enzyme, 0 = blocked. AID 1024. 96,000 tested, 1.4% active. P11712;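 active means activation factor of 2 or more for CYP2C9 at a 5 µM dose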
Target sequence (P11712 whole entry, looked up): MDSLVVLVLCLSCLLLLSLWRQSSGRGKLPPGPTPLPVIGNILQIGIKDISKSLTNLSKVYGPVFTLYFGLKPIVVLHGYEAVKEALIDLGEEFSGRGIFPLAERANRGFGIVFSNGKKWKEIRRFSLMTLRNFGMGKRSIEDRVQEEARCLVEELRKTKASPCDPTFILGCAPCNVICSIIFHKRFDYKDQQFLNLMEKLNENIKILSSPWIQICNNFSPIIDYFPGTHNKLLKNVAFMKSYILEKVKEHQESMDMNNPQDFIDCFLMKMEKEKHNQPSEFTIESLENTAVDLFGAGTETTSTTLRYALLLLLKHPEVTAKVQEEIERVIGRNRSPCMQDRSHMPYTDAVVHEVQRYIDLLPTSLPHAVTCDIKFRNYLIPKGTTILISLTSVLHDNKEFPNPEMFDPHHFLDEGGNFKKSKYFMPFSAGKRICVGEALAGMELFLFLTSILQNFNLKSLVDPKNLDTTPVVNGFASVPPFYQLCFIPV
CYP2C19 inhib – human CYP2C19 inhibition; inhibition, % at 5 µM; 96,000 tested, 21% active; CYP2C19 Supersomes, luciferin-H EGE luminescence, 30 min;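 active means CYP2C19 inhibition above a set limit at 5 µM in the primary screen, cut at about 50% in these data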
sEH activator – soluble epoxide hydrolase (human) activation. AID 717. purified human sEH enzymatic activity, activator screen. 91,000 tested, 0.04% active. activation, % at 2 µM. P34913; in the data active means activation above about 37%
sEH inhibitor – inhibitors of human soluble epoxide hydrolase | P34913 | recombinant human sEH enzymatic activity assay | inhibition, % at 2 µM | AID 707 | 91,000 tested, 0.34% active; in the data active means inhibition above about 80%
CYP2C9 inhib – inhibitors of human CYP2C9; inhibition, % at 5 µM; 96,000 tested, 20% active; P11712; CYP2C9 Supersomes, luciferin-H conversion, luminescence;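 active means blocking of liver enzyme CYP2C9 beyond about 50% at 5 µM, limit read from the data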
CYP2C19 activ – activators of human cytochrome P450 2C19. P33261. recombinant CYP2C19, luciferin-H EGE luminescence; hits give high values; 0 = fully inhibited enzyme, 1 = untreated enzyme. activation factor at 5 µM. 96,000 tested, under 10 active. AID 1025;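 active means activation factor of at least 2 at 5 µM in the primary screen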
Each line names hits and unclear results; the compound was inactive in the other large screens. This is a sample that favours compounds with a hit; in the whole collection about 27% have one here.

O=C(Cc1ccc(NS(=O)(=O)c2ccc(F)cc2)cc1)NCc1ccccc1	CYP2C19 inhib 75.5, CYP2C9 inhib 94.3
CCc1ccc(NC(=O)CCNS(=O)(=O)c2cccc3nonc23)cc1	CYP2C9 inhib 55.1 (no result: sEH activator, sEH inhibitor)
CCOc1ccc(N/C=C/C(=O)c2ccc(C)cc2)c([N+](=O)[O-])c1	none
CCOC(=O)N1CCN(C(=O)CCc2ccc(S(=O)(=O)NCCc3ccccc3)cc2)CC1	CYP2C19 inhib 82.3, CYP2C9 inhib 77.7
COc1ccc(OCC(O)Cn2cnc(-c3ccc(Br)cc3)c2)cc1 (stereo not drawn)	none (no result: CYP2C9 activ, CYP2C19 inhib, CYP2C9 inhib, CYP2C19 activ)
C=CCn1c(SC2CCOC2=O)nc2scc(C3CC3)c2c1=O (stereo not drawn)	CYP2C19 inhib 83, CYP2C9 inhib 77 (no result: sEH activator, sEH inhibitor)
COc1cc(NS(=O)(=O)c2ccc(Br)s2)cc(OC)c1	CYP2C19 inhib 100, CYP2C9 inhib 96
O=C(NC1=NC2CCCCC2N1)c1ccccc1 (stereo not drawn)	none
Cc1ccc(CNC(=O)CNS(=O)(=O)c2cccc3nsnc23)cc1	CYP2C9 inhib 52.4
O=C(CCNS(=O)(=O)c1ccc2c(c1)CCC(=O)N2)NCc1ccc2c(c1)OCO2	none (no result: sEH activator, sEH inhibitor)
CCCS(=O)(=O)c1nnnn1-c1cccc(OC)c1	none (no result: sEH activator, sEH inhibitor)
CCCC(CCC)C(=O)Nc1c[nH]c(=O)[nH]c1=O	none
NC(=O)NCc1ccc(Cl)cc1	none
COc1cc(C(=O)N2CCN(C(=O)COc3ccc4ccccc4c3)CC2)cc(OC)c1OC	none
O=C1CN(C(=O)c2ccc(Br)o2)C(c2ccccc2)c2cc(Br)ccc2N1 (stereo not drawn)	CYP2C19 inhib 96.3, CYP2C9 inhib 100.3
CCOc1ccc(C(=O)CN2CCN(S(=O)(=O)c3ccc(Cl)cc3)CC2)cc1	CYP2C19 inhib 58
Cc1ccc(C(=O)NCCCCNC(=O)c2ccc(C)o2)o1	none
CC1=C(C(=O)OC2CCCCC2)C(c2ccc(C)o2)C2=C(CC(C)(C)CC2=O)N1 (stereo not drawn)	none
CC(=O)Nc1cc2c(cc1NC(=O)Cn1nc(-c3ccc4c(c3)OCCO4)ccc1=O)OCCO2	CYP2C19 inhib 55
Cc1cc(C)n(-c2ccc(Cl)c(C(=O)OCC(=O)N3CCCCC3C)n2)n1 (stereo not drawn)	none (no result: sEH activator, sEH inhibitor)
CCSc1nnc(N(CCC#N)CCC#N)s1	none
Cc1ccc(-n2ncc3c(=O)n(Cc4cccnc4)cnc32)cc1	none (no result: sEH activator, sEH inhibitor)
CCc1ccc2c(CN3CCc4ccccc43)cc(=O)oc2c1	CYP2C19 inhib 94 (no result: sEH activator, sEH inhibitor)
O=[N+]([O-])c1cc(C(F)(F)F)ccc1Sc1ccc2ccccc2n1	none
COc1ccc(NS(=O)(=O)c2ccc(OC)c(N(C)S(=O)(=O)c3ccc(Cl)cc3)c2)cc1	CYP2C9 inhib 60.8
Cc1ccc(SCCNC(=O)CN(c2ccc3c(c2)OCO3)S(C)(=O)=O)cc1	CYP2C19 inhib 92, CYP2C9 inhib 92
CC(=O)Nc1ccc2c(c1)C(=O)N(C1CCCCC1)C2=O	none
COc1ccc(OC)c(NC(=O)CSc2ccc3ccccc3c2)c1	none
Cc1ccccc1NC(C)C(=O)N/N=C/c1ccccc1OCc1cccc(Br)c1 (stereo not drawn)	CYP2C9 inhib 76
CCn1ccc(C(=O)Oc2ccc(Cl)cc2)n1	none
O=C(COC(=O)c1cc(S(=O)(=O)N2CCOCC2)c(Cl)cc1Cl)Nc1ncc(C(F)(F)F)cc1Cl	none
CC(C)OC(=O)c1cc2c(ccn2C)n1CC(=O)N1CCC(Cc2ccccc2)CC1	none
CCOc1ccc(S(=O)(=O)Nc2cccc(C(=O)N3CCN(c4ccc(OC)cc4)CC3)c2)cc1	CYP2C19 inhib 61.8, CYP2C9 inhib 60.3
CCn1c(CNc2ccc(F)cc2)nnc1SCC(=O)Nc1ccc(OC)cc1	none (no result: CYP2C9 activ, CYP2C19 inhib, CYP2C9 inhib, CYP2C19 activ)
Cc1cc(C)nc(N(C#N)CN2C(=O)c3ccccc3C2=O)n1	CYP2C9 activ 2.8 (no result: sEH activator, sEH inhibitor)
O=C(NNC(=O)c1ccc(O)cc1O)c1ccc(Cl)cc1	CYP2C9 activ 2
O=c1cc(-c2c(F)c(F)c(F)c(F)c2F)oc2c(F)c(F)c(F)c(F)c12	none (no result: sEH activator, sEH inhibitor)
Cc1oc(/N=C/c2ccc(Cl)cc2Cl)c(C#N)c1C	CYP2C19 inhib 71 (no result: sEH activator, sEH inhibitor)
CCCS(=O)(=O)N1CCN(C(=O)c2cc(OC)cc(OC)c2)CC1	CYP2C19 inhib 70.8
Nc1nnc(SCC(=O)NCCOc2ccccc2)s1	none (no result: CYP2C9 activ, CYP2C19 inhib, CYP2C9 inhib, CYP2C19 activ)
CNC(=O)C(=O)NCCc1ccc(Cl)cc1	none
COCCNC(=O)CSc1nc2ccc(N3CCOCC3)cc2c(=O)n1CCc1ccccc1	CYP2C19 inhib 61, CYP2C9 inhib 64 (no result: sEH activator, sEH inhibitor)
COc1ccc(N(CC(O)Cn2c3ccccc3c3ccccc32)S(=O)(=O)c2ccccc2)cc1 (stereo not drawn)	CYP2C19 inhib 83, CYP2C9 inhib 70
Cn1ccnc1SCC(=O)c1cccc(Br)c1	CYP2C19 inhib 85.5
CN(CC(=O)NC1CCCCC1)S(=O)(=O)c1cccc2nsnc12	none
C=CCN1C(=O)C(Cc2ccccc2)S/C1=N/N=C/c1cccs1 (stereo not drawn)	CYP2C9 inhib 68
CCCOc1cccc(/C=N/NC(=O)c2csc(C)c2C)c1	sEH inhibitor 86.4
Cc1cccc(C)c1Nc1nnc(SCc2cc([N+](=O)[O-])cc3c2OCOC3)s1	CYP2C9 inhib 51.3
Cc1cc(=O)oc(C)c1C(=O)Nc1ccc(Cl)cn1	none (no result: sEH activator, sEH inhibitor)
COc1ccccc1CNC(=O)C(NS(=O)(=O)c1ccc2c(c1)oc(=O)n2C)C(C)C (stereo not drawn)	none
CC(=O)C1=C(O)C(=O)N(CCN2CCOCC2)C1c1ccccc1 (stereo not drawn)	none
COc1ccc(-c2nnn(CC(=O)N(C3CCCC3)C(C)C(=O)NC3CCCC3)n2)cc1OC (stereo not drawn)	CYP2C19 inhib 80.9, CYP2C9 inhib 59.4
O=C(CSc1nc2ccccc2[nH]1)Nc1ccccc1N1CCOCC1	CYP2C19 inhib 98.3, CYP2C9 inhib 78.8
O=C(NC1CCCCC1)N1CCC(n2cnc3ccccc32)CC1	none
CC(=O)c1cc(C(=O)Nc2ccccc2C(=O)O)oc1C	CYP2C9 inhib 54 (no result: sEH activator, sEH inhibitor)
N=C1C(c2nc3ccccc3c(=O)[nH]2)=C(O)CN1c1ccccc1	CYP2C9 activ 2.2
CCOC(=O)C1CCCN(c2c(Nc3cccc(C)c3)c(=O)c2=O)C1 (stereo not drawn)	CYP2C9 inhib 52 (no result: sEH activator, sEH inhibitor)
CCCCn1c(NCCC)nc2c1c(=O)[nH]c(=O)n2C	none
COc1ccc(-c2nnc(SCC(=O)OC3CCCCC3)o2)cc1OC	none
Cc1cc(C)c(C#N)c(N2CCN(CCOc3ccc(Cl)cc3)CC2)n1	none
CCOC(=O)c1oc2cccc(O)c2c1CN(Cc1ccccc1)C(C)=O	CYP2C19 inhib 67
CCOC(=O)c1ccccc1NC(=O)CSc1nnc(COc2ccccc2)n1CC	CYP2C19 inhib 89.0
S=C(NN=C1C2CC3CC(C2)CC1C3)Nc1ccccc1	none
CCOC(=O)c1sc2nc(N3CCOCC3)c3c(c2c1N)CCN(C)C3	none
CCn1cc(C(=O)OCC(=O)OC2CC(C)CCC2C(C)C)c(=O)c2ccc(C)nc21 (stereo not drawn)	CYP2C19 inhib 75
CCOC(=O)Cn1c(=O)oc2cc(S(=O)(=O)Nc3cccc(C)c3)ccc21	CYP2C19 inhib 50, CYP2C9 inhib 54
CCCCNC(=O)c1onc(CSc2ccc(F)c(F)c2)c1C(=O)O	CYP2C9 inhib 72.9
